Assay in all cases: DAPPL (digital affinity profiling via proximity ligation, sequencing); 10 mM Tris-HCl pH 7.5, 50 mM NaCl, 1 mM DTT, 4% glycerol, room temperature, 30 min; GST-TFs on glutathione beads, 16-mer random dsDNA library, 0.1% formaldehyde crosslink after washing; high values mean tight binding
The target in test [1] is T1, FEV (Homo sapiens, UniProt Q99581 1-238).
T1 sequence: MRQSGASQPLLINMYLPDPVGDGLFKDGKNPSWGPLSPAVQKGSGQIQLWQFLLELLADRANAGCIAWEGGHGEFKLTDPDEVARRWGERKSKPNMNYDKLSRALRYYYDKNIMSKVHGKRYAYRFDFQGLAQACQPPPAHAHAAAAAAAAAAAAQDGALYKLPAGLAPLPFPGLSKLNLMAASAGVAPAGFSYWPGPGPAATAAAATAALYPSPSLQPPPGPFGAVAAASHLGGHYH
The note with it: protein: recombinant; tags: N-terminal GST; dsDNA, one strand shown. Put shortly: (§1)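 Each value of binding signal is a hexamer's read frequency for a factor divided by the same hexamer's frequency in the tag-only sample. Barcoded, bead-captured GST fusions of human transcription factors made in yeast were pooled with that sample and incubated with 200 nmole of a random double-stranded 16-mer DNA library in Tris/NaCl/DTT/glycerol buffer at room temperature for 30 min. Washing, 0.1% formaldehyde crosslinking, proximity ligation, PCR and Illumina NextSeq500 sequencing followed.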

Test [2] deals with ETV5 (Homo sapiens, UniProt P41161 1-510). The conditions noted are these: protein: recombinant; tags: N-terminal GST; dsDNA, one strand shown. The essentials: as §1
Sequence of ETV5 (P41161 whole entry): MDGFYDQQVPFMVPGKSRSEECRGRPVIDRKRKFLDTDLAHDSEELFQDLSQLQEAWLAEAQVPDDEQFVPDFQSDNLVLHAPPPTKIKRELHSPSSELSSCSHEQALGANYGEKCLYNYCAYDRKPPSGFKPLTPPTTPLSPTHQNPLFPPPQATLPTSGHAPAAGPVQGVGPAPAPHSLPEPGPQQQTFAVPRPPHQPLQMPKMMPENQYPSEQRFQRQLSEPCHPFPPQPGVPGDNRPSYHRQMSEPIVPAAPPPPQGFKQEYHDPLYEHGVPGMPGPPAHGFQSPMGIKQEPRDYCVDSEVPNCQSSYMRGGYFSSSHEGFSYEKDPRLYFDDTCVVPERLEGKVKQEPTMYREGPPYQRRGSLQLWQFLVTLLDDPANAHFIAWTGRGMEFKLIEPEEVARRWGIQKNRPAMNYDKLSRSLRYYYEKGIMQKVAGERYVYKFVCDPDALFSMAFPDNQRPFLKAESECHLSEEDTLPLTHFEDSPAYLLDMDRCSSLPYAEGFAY
The target of test [3] is HSF1 (Homo sapiens, UniProt Q00613 1-529). The note with it: protein: recombinant; tags: N-terminal GST; chain copies: 3; dsDNA, one strand shown. The essentials: as §1
Sequence of HSF1 (Q00613 whole entry): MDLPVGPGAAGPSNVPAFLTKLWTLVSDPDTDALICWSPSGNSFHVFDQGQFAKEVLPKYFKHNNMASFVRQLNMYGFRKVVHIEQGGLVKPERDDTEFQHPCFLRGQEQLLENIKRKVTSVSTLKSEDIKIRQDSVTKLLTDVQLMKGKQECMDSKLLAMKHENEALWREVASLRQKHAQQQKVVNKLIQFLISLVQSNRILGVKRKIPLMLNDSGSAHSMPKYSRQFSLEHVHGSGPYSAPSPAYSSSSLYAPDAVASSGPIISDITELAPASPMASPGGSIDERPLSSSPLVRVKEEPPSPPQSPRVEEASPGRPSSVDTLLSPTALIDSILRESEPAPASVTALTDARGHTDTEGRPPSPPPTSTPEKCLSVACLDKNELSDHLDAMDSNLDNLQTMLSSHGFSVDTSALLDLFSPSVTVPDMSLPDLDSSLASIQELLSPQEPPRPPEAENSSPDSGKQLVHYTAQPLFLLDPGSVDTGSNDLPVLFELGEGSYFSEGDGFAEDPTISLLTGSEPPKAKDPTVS
Test [4] deals with T2, SPIC (Homo sapiens, UniProt Q8N5J4 1-248).
T2 sequence: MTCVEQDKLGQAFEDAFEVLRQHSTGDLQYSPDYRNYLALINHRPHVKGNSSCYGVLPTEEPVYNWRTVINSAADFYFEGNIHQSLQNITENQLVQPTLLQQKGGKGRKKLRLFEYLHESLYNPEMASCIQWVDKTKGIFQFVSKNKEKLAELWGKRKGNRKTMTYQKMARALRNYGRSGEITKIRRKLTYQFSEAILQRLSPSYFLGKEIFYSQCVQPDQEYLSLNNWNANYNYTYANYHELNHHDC
The conditions noted are these: protein: recombinant; tags: N-terminal GST; dsDNA, one strand shown. Put shortly: as §1

Test [5] deals with ELF4 (Homo sapiens, UniProt Q99607 1-663). The conditions noted are these: protein: recombinant; tags: N-terminal GST; dsDNA, one strand shown. The essentials: as §1
Sequence of ELF4 (Q99607 whole entry): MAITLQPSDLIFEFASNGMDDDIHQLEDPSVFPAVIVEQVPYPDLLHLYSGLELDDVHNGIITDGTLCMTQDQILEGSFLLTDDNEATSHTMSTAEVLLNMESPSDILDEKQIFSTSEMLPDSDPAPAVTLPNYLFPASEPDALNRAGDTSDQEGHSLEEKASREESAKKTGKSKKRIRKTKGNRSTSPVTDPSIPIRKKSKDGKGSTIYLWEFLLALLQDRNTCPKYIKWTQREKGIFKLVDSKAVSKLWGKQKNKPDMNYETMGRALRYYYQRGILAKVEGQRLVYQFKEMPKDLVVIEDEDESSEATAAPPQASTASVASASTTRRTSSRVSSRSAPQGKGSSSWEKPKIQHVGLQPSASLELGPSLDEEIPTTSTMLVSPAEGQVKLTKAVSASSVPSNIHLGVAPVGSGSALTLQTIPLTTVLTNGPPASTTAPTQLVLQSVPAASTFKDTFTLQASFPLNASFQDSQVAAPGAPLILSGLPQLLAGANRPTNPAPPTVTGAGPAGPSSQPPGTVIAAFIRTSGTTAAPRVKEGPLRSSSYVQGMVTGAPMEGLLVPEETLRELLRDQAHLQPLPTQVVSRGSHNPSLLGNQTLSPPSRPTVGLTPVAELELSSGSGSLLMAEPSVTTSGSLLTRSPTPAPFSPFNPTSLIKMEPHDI
The target in test [6] is T3, ELK4 (Homo sapiens, UniProt P28324-2 1-405).
T3 sequence: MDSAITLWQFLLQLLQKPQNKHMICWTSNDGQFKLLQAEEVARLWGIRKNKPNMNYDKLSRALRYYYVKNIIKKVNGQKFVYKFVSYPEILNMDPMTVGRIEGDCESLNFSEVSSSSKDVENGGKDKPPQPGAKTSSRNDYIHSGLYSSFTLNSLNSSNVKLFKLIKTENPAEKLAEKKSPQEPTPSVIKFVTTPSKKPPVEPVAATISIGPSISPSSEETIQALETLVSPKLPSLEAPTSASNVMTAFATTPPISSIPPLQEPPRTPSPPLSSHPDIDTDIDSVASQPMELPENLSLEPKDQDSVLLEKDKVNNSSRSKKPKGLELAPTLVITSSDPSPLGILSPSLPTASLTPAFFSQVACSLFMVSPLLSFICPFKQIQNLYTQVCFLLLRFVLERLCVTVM
The conditions noted are these: protein: recombinant; tags: N-terminal GST; dsDNA, one strand shown. Put shortly:
as §1

Test [7] deals with T4, ETV2 (Homo sapiens, UniProt O00321 1-342).
T4 sequence: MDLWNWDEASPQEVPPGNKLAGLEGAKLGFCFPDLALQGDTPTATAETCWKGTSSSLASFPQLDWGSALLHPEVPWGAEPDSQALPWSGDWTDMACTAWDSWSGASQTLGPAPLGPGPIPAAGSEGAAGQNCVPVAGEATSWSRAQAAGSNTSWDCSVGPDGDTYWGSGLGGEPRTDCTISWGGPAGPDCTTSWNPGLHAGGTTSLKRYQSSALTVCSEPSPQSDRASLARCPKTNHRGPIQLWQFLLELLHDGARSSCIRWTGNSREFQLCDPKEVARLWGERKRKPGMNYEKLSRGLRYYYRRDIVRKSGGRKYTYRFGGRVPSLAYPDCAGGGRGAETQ
The conditions noted are these: protein: recombinant; tags: N-terminal GST; dsDNA, one strand shown. Put shortly:
as §1

In test [8] the target is T5, ELF3 (Homo sapiens, UniProt P78545 1-371).
T5 sequence: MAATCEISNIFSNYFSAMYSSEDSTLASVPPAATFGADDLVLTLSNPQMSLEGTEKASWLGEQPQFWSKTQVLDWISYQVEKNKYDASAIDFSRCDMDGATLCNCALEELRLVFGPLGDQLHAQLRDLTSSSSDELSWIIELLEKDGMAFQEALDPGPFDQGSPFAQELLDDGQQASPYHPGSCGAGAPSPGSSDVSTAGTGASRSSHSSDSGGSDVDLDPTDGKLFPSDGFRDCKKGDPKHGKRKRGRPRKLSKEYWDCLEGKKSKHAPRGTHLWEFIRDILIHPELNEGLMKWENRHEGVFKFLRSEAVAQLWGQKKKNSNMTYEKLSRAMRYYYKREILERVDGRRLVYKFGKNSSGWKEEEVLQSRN
The note with it: protein: recombinant; tags: N-terminal GST; dsDNA, one strand shown. The essentials: as §1

Test [9] deals with CRX (Homo sapiens, UniProt O43186 1-299). The conditions noted are these: protein: recombinant; tags: N-terminal GST; dsDNA, one strand shown. Put shortly:
as §1

For test [10], the target named is ETV1 (Homo sapiens, UniProt P50549 1-477). The conditions noted are these: protein: recombinant; tags: N-terminal GST; dsDNA, one strand shown. Put shortly: as §1
Sequence of ETV1 (P50549 whole entry): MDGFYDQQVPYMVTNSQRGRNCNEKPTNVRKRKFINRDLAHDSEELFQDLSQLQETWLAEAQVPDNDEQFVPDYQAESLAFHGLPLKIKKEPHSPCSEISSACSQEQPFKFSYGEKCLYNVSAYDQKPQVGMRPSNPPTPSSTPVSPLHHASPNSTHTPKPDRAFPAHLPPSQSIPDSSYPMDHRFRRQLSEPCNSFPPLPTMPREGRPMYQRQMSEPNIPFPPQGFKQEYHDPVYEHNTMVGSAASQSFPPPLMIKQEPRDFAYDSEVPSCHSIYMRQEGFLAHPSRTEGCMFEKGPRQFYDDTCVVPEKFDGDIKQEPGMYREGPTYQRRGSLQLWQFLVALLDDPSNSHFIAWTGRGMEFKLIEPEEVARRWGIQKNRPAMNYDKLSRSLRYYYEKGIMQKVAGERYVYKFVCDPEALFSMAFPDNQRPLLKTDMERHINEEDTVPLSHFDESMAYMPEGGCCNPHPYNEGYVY
Test [11] has as its target T6, ERF (Homo sapiens, UniProt P50548 1-548).
T6 sequence: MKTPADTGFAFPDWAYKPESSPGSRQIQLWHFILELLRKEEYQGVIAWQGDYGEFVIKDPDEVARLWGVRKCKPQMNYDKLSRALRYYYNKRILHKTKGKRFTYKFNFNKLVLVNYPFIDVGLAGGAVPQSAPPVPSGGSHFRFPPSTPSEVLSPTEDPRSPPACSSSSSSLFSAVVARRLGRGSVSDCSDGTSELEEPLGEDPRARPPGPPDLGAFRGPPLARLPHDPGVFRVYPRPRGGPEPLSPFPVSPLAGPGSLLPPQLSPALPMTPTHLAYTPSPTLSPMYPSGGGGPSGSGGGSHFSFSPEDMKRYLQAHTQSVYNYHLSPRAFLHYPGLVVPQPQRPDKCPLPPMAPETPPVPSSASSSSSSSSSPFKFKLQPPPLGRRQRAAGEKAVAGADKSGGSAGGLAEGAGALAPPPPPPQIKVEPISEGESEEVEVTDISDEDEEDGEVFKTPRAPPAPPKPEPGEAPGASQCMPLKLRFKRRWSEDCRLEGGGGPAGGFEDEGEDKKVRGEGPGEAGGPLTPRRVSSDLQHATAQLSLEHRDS
The note with it: protein: recombinant; tags: N-terminal GST; dsDNA, one strand shown. Put shortly:
as §1

For test [12], the target named is T7, ETV3L (Homo sapiens, UniProt Q6ZN32 1-361).
T7 sequence: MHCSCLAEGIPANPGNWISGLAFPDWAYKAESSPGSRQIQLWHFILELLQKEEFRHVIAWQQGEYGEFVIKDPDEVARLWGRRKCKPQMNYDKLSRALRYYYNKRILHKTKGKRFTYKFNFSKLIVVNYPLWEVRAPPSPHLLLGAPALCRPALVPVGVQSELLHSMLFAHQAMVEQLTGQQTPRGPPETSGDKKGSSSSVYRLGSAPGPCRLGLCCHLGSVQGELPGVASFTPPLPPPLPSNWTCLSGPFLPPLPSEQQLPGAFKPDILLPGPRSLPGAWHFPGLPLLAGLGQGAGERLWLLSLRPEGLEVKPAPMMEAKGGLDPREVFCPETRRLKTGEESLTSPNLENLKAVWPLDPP
The conditions noted are these: protein: recombinant; tags: N-terminal GST; dsDNA, one strand shown. The essentials:
as §1

In test [13] the target is T8, ETS2 (Homo sapiens, UniProt P15036 1-469).
T8 sequence: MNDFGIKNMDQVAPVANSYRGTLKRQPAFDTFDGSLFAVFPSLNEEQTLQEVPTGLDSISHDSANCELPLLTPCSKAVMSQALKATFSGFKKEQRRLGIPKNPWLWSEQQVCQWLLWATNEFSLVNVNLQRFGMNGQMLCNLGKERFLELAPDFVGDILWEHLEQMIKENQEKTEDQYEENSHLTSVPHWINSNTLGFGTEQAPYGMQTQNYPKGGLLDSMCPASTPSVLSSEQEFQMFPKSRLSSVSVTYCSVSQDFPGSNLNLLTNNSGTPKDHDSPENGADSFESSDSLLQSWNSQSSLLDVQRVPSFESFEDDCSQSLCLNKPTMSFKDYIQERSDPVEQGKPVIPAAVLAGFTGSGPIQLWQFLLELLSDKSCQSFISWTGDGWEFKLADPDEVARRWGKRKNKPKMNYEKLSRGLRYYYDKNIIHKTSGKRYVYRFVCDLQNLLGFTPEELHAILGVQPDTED
The note with it: protein: recombinant; tags: N-terminal GST; dsDNA, one strand shown. The essentials:
as §1

The target of test [14] is T9, SPDEF (Homo sapiens, UniProt O95238 1-335).
T9 sequence: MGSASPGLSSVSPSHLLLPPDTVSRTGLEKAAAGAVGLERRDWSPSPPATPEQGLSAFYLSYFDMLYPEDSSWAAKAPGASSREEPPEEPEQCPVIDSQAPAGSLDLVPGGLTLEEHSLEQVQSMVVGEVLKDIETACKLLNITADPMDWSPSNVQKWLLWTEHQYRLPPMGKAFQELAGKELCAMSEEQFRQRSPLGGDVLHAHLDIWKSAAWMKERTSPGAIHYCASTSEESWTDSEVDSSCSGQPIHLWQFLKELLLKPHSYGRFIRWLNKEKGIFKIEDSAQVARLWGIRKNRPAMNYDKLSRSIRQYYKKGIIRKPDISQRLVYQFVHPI
The conditions noted are these: protein: recombinant; tags: N-terminal GST; dsDNA, one strand shown. Put shortly: as §1

Test [15] deals with T10, ETV7 (Homo sapiens, UniProt Q9Y603 1-341).
T10 sequence: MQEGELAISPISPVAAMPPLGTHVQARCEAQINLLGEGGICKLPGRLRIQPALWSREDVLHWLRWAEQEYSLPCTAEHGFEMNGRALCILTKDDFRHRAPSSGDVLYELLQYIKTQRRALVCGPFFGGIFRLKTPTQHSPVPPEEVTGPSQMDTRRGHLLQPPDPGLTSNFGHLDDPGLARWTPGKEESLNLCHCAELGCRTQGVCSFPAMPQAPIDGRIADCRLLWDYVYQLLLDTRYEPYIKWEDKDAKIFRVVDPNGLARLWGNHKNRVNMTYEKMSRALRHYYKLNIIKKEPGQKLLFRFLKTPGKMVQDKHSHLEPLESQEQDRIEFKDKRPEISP
The note with it: protein: recombinant; tags: N-terminal GST; dsDNA, one strand shown. Put shortly:
as §1

Test [16] concerns the target T11, ELF5 (Homo sapiens, UniProt Q9UKW6-2 1-255).
T11 sequence: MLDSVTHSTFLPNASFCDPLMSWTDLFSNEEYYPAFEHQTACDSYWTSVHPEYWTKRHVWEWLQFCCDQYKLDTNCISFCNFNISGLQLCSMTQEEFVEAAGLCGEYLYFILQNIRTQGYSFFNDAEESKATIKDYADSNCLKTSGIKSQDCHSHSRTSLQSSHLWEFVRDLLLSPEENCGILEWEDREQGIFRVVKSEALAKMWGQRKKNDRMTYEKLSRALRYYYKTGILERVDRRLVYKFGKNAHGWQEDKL
The note with it: protein: recombinant; tags: N-terminal GST; dsDNA, one strand shown. The essentials: as §1

Test [17] has as its target T12, ETV3 (Homo sapiens, UniProt P41162-2 1-143).
T12 sequence: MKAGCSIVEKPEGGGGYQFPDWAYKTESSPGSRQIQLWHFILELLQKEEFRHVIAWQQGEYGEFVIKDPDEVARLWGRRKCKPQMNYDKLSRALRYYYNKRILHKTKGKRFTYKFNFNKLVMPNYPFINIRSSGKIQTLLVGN
The conditions noted are these: protein: recombinant; tags: N-terminal GST; dsDNA, one strand shown. The essentials:
as §1

In test [18] the target is ETV6 (Homo sapiens, UniProt P41212 1-452). The conditions noted are these: protein: recombinant; tags: N-terminal GST; dsDNA, one strand shown. Put shortly:
as §1

Sequence of ETV6 (P41212 whole entry): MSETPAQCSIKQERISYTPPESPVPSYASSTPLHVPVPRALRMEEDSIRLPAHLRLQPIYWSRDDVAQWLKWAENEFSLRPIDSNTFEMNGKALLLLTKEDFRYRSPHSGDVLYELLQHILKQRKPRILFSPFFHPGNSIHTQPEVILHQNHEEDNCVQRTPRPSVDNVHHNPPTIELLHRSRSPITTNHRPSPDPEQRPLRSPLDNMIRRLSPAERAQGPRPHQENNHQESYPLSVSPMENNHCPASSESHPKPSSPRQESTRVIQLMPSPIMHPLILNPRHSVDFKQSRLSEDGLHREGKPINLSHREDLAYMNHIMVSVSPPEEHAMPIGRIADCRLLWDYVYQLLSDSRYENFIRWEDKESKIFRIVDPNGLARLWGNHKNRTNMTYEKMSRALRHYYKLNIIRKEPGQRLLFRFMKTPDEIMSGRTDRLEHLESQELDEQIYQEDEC
Sequence of CRX (O43186 whole entry): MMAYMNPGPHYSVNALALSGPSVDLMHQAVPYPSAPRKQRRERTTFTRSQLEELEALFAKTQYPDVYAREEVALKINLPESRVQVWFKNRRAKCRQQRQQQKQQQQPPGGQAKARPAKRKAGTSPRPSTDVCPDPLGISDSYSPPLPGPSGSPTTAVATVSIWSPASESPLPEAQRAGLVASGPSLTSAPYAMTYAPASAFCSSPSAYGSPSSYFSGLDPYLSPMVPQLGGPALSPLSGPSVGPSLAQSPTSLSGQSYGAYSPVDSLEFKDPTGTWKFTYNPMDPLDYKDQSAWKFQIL

Consider TCCCTA, for which the binding signal in test [1] is 1.2 fold enrichment (6-mer frequency, TF over GST control); in test [2] it was 1.43 fold enrichment (6-mer frequency, TF over GST control); in test [3], 1.32 fold enrichment (6-mer frequency, TF over GST control); in [4], 1.31 fold enrichment (6-mer frequency, TF over GST control); in [5], 1.31 fold enrichment (6-mer frequency, TF over GST control); in test [6], 1.19 fold enrichment (6-mer frequency, TF over GST control). Besides, the binding signal in [7] was 1.25 fold enrichment (6-mer frequency, TF over GST control); in [8], 1.36 fold enrichment (6-mer frequency, TF over GST control); in test [9], 1.47 fold enrichment (6-mer frequency, TF over GST control); in [10], 1.32 fold enrichment (6-mer frequency, TF over GST control); in test [11], 1.43 fold enrichment (6-mer frequency, TF over GST control); in test [12] it was 1.39 fold enrichment (6-mer frequency, TF over GST control). Further, the binding signal is 1.32 fold enrichment (6-mer frequency, TF over GST control) in [13]; 1.4 fold enrichment (6-mer frequency, TF over GST control) in test [14]; 1.16 fold enrichment (6-mer frequency, TF over GST control) in test [15]; 1.67 fold enrichment (6-mer frequency, TF over GST control) in test [16]; 1.38 fold enrichment (6-mer frequency, TF over GST control) in [17]; 1.17 fold enrichment (6-mer frequency, TF over GST control) in test [18].
